Eya2 inh – blocks the phosphatase activity of human Eya2. 0.006% of 330,000 active. recombinant Eya2, OMFP fluorescence dephosphorylation (OMFP is methylfluorescein phosphate). Potency, µM (titrated, usually from 76.9 µM), without a hit: top-dose activity, negative = inhibition, most hits filed as inhibitors
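Eya2 (0.2 uM) preincubated 10 min at ambient with compound, then OMFP substrate added at 50 uM; 10 min reaction in 50 mM HEPES pH 7.5, 50 mM NaCl, 5 uM MgCl2, 0.05% BSA, 1 mM DTT. Fluorescence read at Ex 485/Em 525 nm.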
rTrxR1 inhibitor – inhibitors of rat thioredoxin reductase 1; 1% of 390,000 active; O89049; Potency, µM (series often up to 114 µM), inactives show at the top dose activity change, negative = inhibition, hits mostly inhibitors; recombinant rTrxR1, NADPH fluorescence consumption, selenite substrate; AID 588453; further: nearly all actives have a fitted effect of over 65% in size
Target sequence (O89049 whole entry, looked up): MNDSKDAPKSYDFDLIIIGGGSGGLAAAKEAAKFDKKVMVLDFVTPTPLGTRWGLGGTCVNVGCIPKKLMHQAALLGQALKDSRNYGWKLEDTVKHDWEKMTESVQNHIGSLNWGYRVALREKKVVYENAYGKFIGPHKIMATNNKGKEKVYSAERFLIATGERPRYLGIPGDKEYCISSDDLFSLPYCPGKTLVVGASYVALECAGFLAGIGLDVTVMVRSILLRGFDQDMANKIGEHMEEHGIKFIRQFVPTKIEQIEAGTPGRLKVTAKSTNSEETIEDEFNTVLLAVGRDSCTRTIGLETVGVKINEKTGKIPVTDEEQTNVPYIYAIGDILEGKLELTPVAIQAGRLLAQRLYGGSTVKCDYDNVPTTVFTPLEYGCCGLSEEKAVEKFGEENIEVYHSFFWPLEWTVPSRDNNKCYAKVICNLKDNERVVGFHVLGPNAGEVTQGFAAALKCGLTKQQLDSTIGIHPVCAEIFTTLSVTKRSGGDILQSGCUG
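Rat TrxR1 (90 nM in the dispensed reagent) was pre-reduced with 400 uM NADPH for 5 min at room temperature, then incubated with compound for 15 min. After 400 uM selenite was added, NADPH fluorescence (Ex 340/Em 450 nm) was followed for 8 min.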
USP2a inh – blocks human ubiquitin-specific protease USP2a; USP2 core, Ub-CHOP2 coupled fluorogenic reporter, 485/531; Potency, µM (top dose mostly 38.3 µM), for inactives: top-dose activity change, negative = inhibition, usual class: inhibitors; 0.01% of 330,000 active;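 further: plate controls were DMSO wells for no effect and full inhibition by NEM control for full effect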
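Cell-free coupled assay: 10nM USP2 core preincubated 30min RT with compound in Tris-HCl pH 8.0/CaCl2/CHAPS buffer, then 25nM Ub-CHOP2 and 25nM reporter substrate; fluorescence (Ex 485/Em 531) read after 60min RT, normalized to NEM inhibition, concentration-response curves fitted.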
RGS4 inhibitor – inhibitors of human regulator of G protein signaling 4 | P49798 | Transcreener GDP fluorescence polarization, RGS4-accelerated GTP hydrolysis | Potency, µM (doses to about 114 µM), without a hit: top-dose activity change, negative = inhibition, hits mostly inhibitors | 0.039% of 390,000 active; further: nearly all actives have a fitted effect of over 75% in size
Target sequence (P49798 whole entry, looked up): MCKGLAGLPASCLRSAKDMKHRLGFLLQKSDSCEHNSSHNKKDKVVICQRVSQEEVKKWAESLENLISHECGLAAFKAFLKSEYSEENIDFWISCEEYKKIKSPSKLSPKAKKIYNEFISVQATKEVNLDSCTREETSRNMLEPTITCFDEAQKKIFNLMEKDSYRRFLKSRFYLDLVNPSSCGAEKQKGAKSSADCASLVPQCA
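MLSMR compounds (23 nl, pin-transferred) preincubated 10 min at room temperature with a 500nM (2x) first reagent, then RGS4 at 900nM (2x) plus Transcreener GDP mix added; fluorescence polarization (620/688 nm) read before and after 90 min at 30 °C.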
TrxR1 substrate – rat thioredoxin reductase 1 substrate activity; O89049; purified TrxR1 substrate turnover, NADPH consumption readout; Potency, µM (doses to about 114 µM), without a hit: top-dose activity change, negative = substrate turnover; 0.01% of 390,000 active; further: nearly all actives have a fitted effect of over 50% in size
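Rat TrxR1, dispensed at 90 nM, was prereduced with 400 uM NADPH (final) for 5 min at ~22 deg C, then incubated with compound 15 min before 400 uM selenite. A first-read NADPH fluorescence drop versus no-compound background flagged substrates.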
GALK inhibitor – blocks human galactokinase activity | P51570 | Purified GALK, Kinase-Glo residual ATP luminescence | Potency, µM (titrated, usually from 57.5 µM), for inactives: at the top dose activity change, negative = inhibition, actives largely listed as inhibitors | 0.007% of 270,000 active | AID 1868
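Human GALK (5 nM) with 35 uM ATP and 100 uM galactose in 20 mM HEPES pH 8.0, 5 mM MgCl2, 60 mM NaCl, 1 mM DTT, 0.01% BSA. After 1 h at room temperature, leftover ATP was read by Kinase-Glo Plus luminescence.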
The depositor's hits bear a star; i = inactive; ? = inconclusive; . = not tested or not shown; ! = not active in a repeat; [ ] = remark or other dose. Only some compounds are listed: those with a hit (about 1% of all), similar ones and a draw of the others. The call rests on the fitted dose curve; in most records, active means well fitted curve in the direction sought with a large enough effect; inconclusive means small, poorly fitted or top-dose-only effect, or another doubt; inactive means no such curve, though single readings can be large; an effect the other way counts as inactive or inconclusive. Unless noted, on the % scale 0 is the no-effect control and ±100 the full control effect; potency means the concentration at half of the fitted maximal effect.

SMILES	Eya2 inh	rTrxR1 inhibitor	USP2a inh	RGS4 inhibitor	TrxR1 substrate	GALK inhibitor
Cc1c(C(=O)Oc2cc(N)n(S(C)(=O)=O)n2)cccc1[N+](=O)[O-]	-15%	25µM*	2%	-35%	5%	4%
CS(=O)(=O)c1ccc(C(=O)OCC(=O)NC2CCS(=O)(=O)C2)cc1[N+](=O)[O-] (stereo not drawn)	-5%	7.9µM*	2%	-11%	4%	9%
COc1cccc(/C=C2/CCC(CN(C)C)C2=O)c1 (stereo not drawn)	.	1.1µM*	.	-137%	9%[11.4 µM]	.
O=[N+]([O-])c1ccc(Nc2ccccc2)c2nonc12	-4%	-15%	2%	4%	-9%	.
NC1(C(=O)O)CCc2cc(P(=O)(O)O)ccc21 (stereo not drawn)	.	.	.	38µM*	.	.
CC(=O)Nc1ccc(NC(=O)c2nc(S(=O)(=O)Cc3cccc(C)c3)ncc2Cl)cc1	2%	10µM*	2%	-41%	3%	-5%
Fc1ccc(CCNc2ncnc3nc[nH]c23)cc1	.	4%	.	3%	-4%	.
COC(=O)CSC1=NS(=O)(=O)c2ccccc21	18%	2.2µM*	3%	?	-2%	-1%
COc1ccc(-c2nc3c(=O)n(C)c(=O)nc-3n(C)n2)cc1	.	?	.	-8%	?	.
COc1ccc(CCNC2=C(Cl)C(=O)N(CCc3ccc(OC)c(OC)c3)C2=O)cc1OC	0%	22%	0%	6%	14%	-2%
Cn1ncc2c(=S)nc(Cl)[nH]c21	.	7.1µM*	.	-9%	-14%	.
CC(=O)n1cc(Nc2ccc([N+](=O)[O-])cc2)c2ccccc21	-8%	22%	0%	-3%[56.9 µM]	8%	4%
O=C(NCCN1CCOCC1)c1ccc(Cl)c(Cl)c1	-25%	24%	3%	4%	-1%	0%
O=C1CCCC2=C1C(c1ccco1)Nc1ccc3ccccc3c12 (stereo not drawn)	-11%	40µM*	?	?	27%	3%
O=C(N/N=C/c1ccc(N2CCCCC2)o1)c1ccccc1	2%	2.8µM*	-5%	?	-3%	3%
CCCOc1ccc(C(=O)CCN2CCCCC2)cc1	-3%	?	0%	?	8%	4%
COC(=O)c1ccc(/C=C(\C#N)C(=O)NC(C)c2ccccc2)cc1 (stereo not drawn)	4%	22µM*	-4%	-14%	-17%	-5%
CSc1cccc(NS(=O)(=O)c2cn(C)cn2)c1	10%	50µM*	0%	0%	-4%	4%
OC(C[n+]1cccc(Br)c1)c1ccccc1 (stereo not drawn)	.	5%	.	.	2%	.
CCc1ccc(NCCC(=O)c2ccc(Cl)cc2)cc1	-2%	?	-5%	-9%	13%	1%
Cc1cccc(N(Cc2cc3ccc(C)cc3[nH]c2=O)C(=O)c2ccco2)c1	-10%	35µM*	1%	-46%	3%	0%
Cc1cc(C)c2oc(-c3ccc(C)c(NC(=O)/C=C/c4ccco4)c3)nc2c1	.	3.2µM*	.	?	13%[11.4 µM]	.
CN(c1ccccc1)S(=O)(=O)c1ccc(NC(=O)c2nc(S(C)(=O)=O)ncc2Cl)cc1	-10%	0.79µM*	-7%	?	0%	2%
N#CC1=C(N)N(c2ccc(F)cc2)C2=C(C1c1ccc(O)cc1)S(=O)(=O)CC2 (stereo not drawn)	-13%	7.9µM*	1%	?	9%[57.1 µM]	-6%
O=C(C[n+]1cc(Br)cc(Br)c1)c1ccc2c(c1)CCCC2	.	-21%	.	.	3%[0.0914 µM]	.
SMILES	Eya2 inh	rTrxR1 inhibitor	USP2a inh	RGS4 inhibitor	TrxR1 substrate	GALK inhibitor
COc1ccc(CCN2C(=O)C=CC2=O)cc1OC	.	0.63µM*	.	?	6%	.
Cc1cc(O)c(C(c2ccccc2Cl)N2CCN(c3ccccc3)CC2)c(=O)n1Cc1ccco1 (stereo not drawn)	.	?	.	-2%	2%[57.1 µM]	.
Cc1ccc(S(=O)(=O)CC(=O)c2ccc([N+](=O)[O-])cc2)cc1	4%	?	9%	-5%	0%	1%
Cc1cc2c(cc1C)N[C@]1(C[C@H]3CCCC(=O)N4CC[C@@H](C1)[C@@H]34)C(=NCc1ccccc1)N2	.	13%	.	.	5%	.
CCCCCCCCOc1ccc(C(=O)O)cc1	4%	-3%	3%	14%	-3%	.
Cc1ccc(C(=O)/C=C/c2ccc(-c3ccc(C)cc3)o2)cc1	-16%	18µM*	5%	-53%	-9%	1%
Cc1nc([N+](=O)[O-])c(Br)n1CC(=O)c1ccc2ccccc2c1	1%	11µM*	-10%	-26%[11.4 µM]	-5%	-1%
O=C1C(=O)c2ccc(-c3ccccc3)cc2-c2ccccc21	-7%	?	2%	-41%	10µM*	?
CC1=NN(c2ccccc2)C(=O)/C1=C\c1ccc(Oc2ccc([N+](=O)[O-])cc2[N+](=O)[O-])cc1	-3%	4µM*	3%	?	1%[57.1 µM]	3%
C=CCOc1ccc(/C(O)=C2/C(=O)C(=O)N(CCCN3CCOCC3)C2c2ccccc2)cc1 (stereo not drawn)	.	25µM*	.	-29%[11.4 µM]	-7%	.
CCS(=O)(=O)c1ncc(Cl)c(C(=O)N(Cc2ccccc2)c2ccc(OC)cc2)n1	.	3.5µM*	.	?	4%	.
COC(=O)N1C(=O)[C@@](c2ccccc2)(C(C)C)N1C(=O)OC	9%	18µM*	2%	-16%	-1%	.
CCc1ccc(NC(=O)c2nc(S(=O)(=O)Cc3ccccc3)ncc2Cl)cc1	-19%	.	-1%	.	.	4%
Cc1cc(C(=O)N/N=C/c2cc(Br)c(Br)o2)n[nH]1	3%	35µM*	3%	-21%	-1%	-2%
O=C(N/N=C/c1ccc(N2CCOCC2)o1)c1cccc([N+](=O)[O-])c1	0%	3.2µM*	1%	-50%	-11%	.
COc1ccccc1CN1CC(C(=O)N(C)Cc2ccncc2C)CCC1=O (stereo not drawn)	5%	9%	-2%	24%	8%	-5%
Cc1cccc(C)c1NC(=S)NC(=O)CCc1ccccc1	-1%	3.5µM*	-1%	-39%	-2%[57.1 µM]	-5%
O=C(/N=C1\NC(=O)C(F)(C(F)(F)F)S1)NC1CCCCC1 (stereo not drawn)	-24%	25µM*	0%	?	-7%	-2%
COc1cccc2c1C(=O)/C(=C/c1ccc(N(C)C)cc1)C2	.	-3%	.	.	1%	.
C=C(Br)COC(c1ccco1)[C@H](Cc1ccccc1)NC(=O)OC(C)(C)C (stereo partly drawn)	.	?	.	.	-12%	.
CS(=O)(=O)N(Cc1cccc(CN(C(C(=O)O)c2ccccc2)S(C)(=O)=O)c1)C(C(=O)O)c1ccccc1 (stereo not drawn)	2%	50µM*	-6%	-42%	1%	.
